# A selection: hits, their analogues and other compounds. The true share with any hit is near 19%.
# IL-1B inflam inh: blocks inflammasome-driven IL-1 beta release. THP-1 LPS/ATP IL-1B secretion, AlphaLISA, 16 h; stronger effect = lower value. activity change, % at 57.5 µM. actives 4.7% (n = 360,000); in the data active = activity change below about -50%; inconclusive = mostly about -30% to -49%
#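 THP-1 cells pretreated 1 hr with compounds (up to 57.5 uM final), then stimulated with LPS (250 ng/mL final) plus ATP (1.25 mM final); secreted IL-1B measured by AlphaLISA after 16 hr, decreased signal indicating inhibition.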
# DT40 TDP1 no CPT: qHTS for Inhibitors of human tyrosyl-DNA phosphodiesterase 1 (TDP1): qHTS in cells in absence of CPT; DT40 Tdp1-/- hTDP1 cells, no CPT, ATP luminescence, 48 h; Potency, µM (series often up to 46.2 µM), without a hit: at the top dose activity change, negative = growth inhibition, most hits filed as inhibitors; actives 15% (n = 420,000); also: potency is read from the fitted curve at half-maximal effect; nearly all actives have a fitted effect of over 55% in size
#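 Stably hTDP1-transfected Tdp1-null chicken DT40 cells were treated with library compounds minus camptothecin and grown for at least 48 hr at 37 °C, after which cellular ATP was quantified by luminescence.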
# HT1080NT lethal: kills 2HG-producing HT-1080-NT fibrosarcoma cells | HT-1080-NT fibrosarcoma viability, CellTiter-Glo ATP luminescence, 48 h | Potency, µM (series often up to 46.1 µM), inactives show at the highest dose activity, negative = less viability, hits mostly cytotoxic | actives 1.6% (n = 360,000);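 also: NT is the 2HG producing partner of a matched IDH1 knockdown line; potency is read from the fitted curve at half-maximal effect; 0% = DMSO-treated cells and -100% = media-only wells without cells; nearly all actives have a fitted effect of over 55% in size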
#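 HT-1080-NT; 750 cells/well; 5% FBS RPMI; 48 h compound, 37 degrees C; CellTiter-Glo luminescence; curve fitting and curve-class assignment.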
# DT40 TDP1 CPT: DT40-hTDP1 cell growth loss with CPT; actives 12% (n = 420,000); Potency, µM (doses to about 46.2 µM), without a hit: at the top dose activity change, negative = growth inhibition, hits mostly inhibitors; chicken DT40 Tdp1-/-;hTDP1 cells + 20 nM CPT, ATP luminescence, 48 h; also: potency is read from the fitted curve at half-maximal effect; nearly all actives have a fitted effect of over 55% in size
#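 Chicken DT40 Tdp1-/- cells complemented with human TDP1, 400 cells/well, exposed to compounds plus 20 nM camptothecin for at least 48 h at 37 C; viability read as ATP content by CellTiter-Glo luminescence.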
# HT1080 IDH1KD tx: kills HT-1080 cells with IDH1 knockdown | HT-1080 IDH1 knockdown viability, ATP luminescence, 48 h | actives 2% (n = 360,000) | Potency, µM (titrated, usually from 46.1 µM), without a hit: at the highest dose activity, negative = toxicity, hits mostly cytotoxic | AID 686971;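 also: potency is read from the fitted curve at half-maximal effect; 0% = DMSO wells and -100% = cell-free medium wells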
#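 CellTiter-Glo luminescence after 48 h compound exposure at 37 degrees C of IDH1-knockdown HT-1080 cells in 5% FBS RPMI. %Activity scaled between DMSO wells and cell-free media wells, with curves fitted and assigned curve classes.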
# * marks the source's active call; other numbers are inactive results; ? = inconclusive; / = no result shown. Unless noted, calls follow the shape of the dose curve; as a rule, active = well fitted curve in the direction sought with a large enough effect; inconclusive = small, poorly fitted or top-dose-only effect, or another doubt; inactive = no such curve, though single readings can be large; an effect the other way counts as inactive or inconclusive. Unless noted, % is scaled to controls: 0 for no effect and ±100 for the full control effect.
SMILES,IL-1B inflam inh,DT40 TDP1 no CPT,HT1080NT lethal,DT40 TDP1 CPT,HT1080 IDH1KD tx
Cc1ccc(C(=O)NN(C)c2nc3ccccc3nc2C(F)(F)F)cc1,58,3.7µM*,?,4.6µM*,?
Cc1ccc(Cl)cc1NC(=O)Cn1c(=O)cc(C)c2c(C)nn(C)c21,/,?,/,12µM*,/
CC(C)(O)c1[nH]c2cc(C(F)(F)F)ccc2c1C(C)(C)O,14,-30%,1%,?,-1%
COc1cccc(-c2nnc(-c3ccc4ccccc4c3)o2)c1,-15,-27%,6%,?,11%
COc1ccc(N=C2NN=C(c3ccc4c(c3)OCCO4)CS2)cc1,?,26µM*,-17%,21µM*,-1%
O=C(Nc1ccc(C(=O)N2CCCC2)cc1)c1ccccc1Br,-12,-5%,-6%,-8%,-19%
Cc1ccc(N(CC(=O)N2CCc3ccccc32)S(=O)(=O)c2cccs2)cc1,-14,18µM*,-3%,?,0%
COc1ccc(N(CC(=O)Nc2ccccc2OC)S(=O)(=O)c2ccc(NC(C)=O)cc2)cc1,26,5.2µM*,?,5.2µM*,?
CC(C)COc1cccc(C(=O)Nc2cc(S(=O)(=O)N3CCOCC3)ccc2N2CCCC2)c1,/,21µM*,-1%,?,-2%
O=C(c1ccccc1)N1CCN(c2ncnc3c2cnn3-c2ccccc2)CC1,3,21µM*,-11%,23µM*,-7%
C[C@H](NC(=O)c1nc[nH]c1C(=O)N[C@@H](CCCCNC(=O)OC(C)(C)C)C(=O)OC(C)(C)C)c1ccccc1,-52*,23µM*,?,?,?
O=C(Nc1ccc(C(=O)N2CCN(c3cccc(Cl)c3)CC2)cc1)c1nsc2ccccc12,/,13µM*,/,?,/
c1ccc(NN(Cc2ccncc2)c2ccccc2)cc1,1,?,-1%,-24%,0%
O=C(OCc1ccccc1)N1CCC2CC1c1cc(N3CCCCC3)ccc12 (stereo not drawn),-1,?,-1%,?,-13%
O=C(CSc1n[nH]c(-c2ccccc2O)n1)N1CCCc2ccccc21,36,21µM*,?,?,16µM*
CCOc1ccccc1CN1CCN(Cc2csc(C(C)=O)c2)CC1CCO (stereo not drawn),46,-23%,6%,-2%,-12%
COc1ccc(CN(C(=O)c2nsc(Cl)c2Cl)C(C(=O)NC2CCCC2)c2ccc(C)cc2)cc1 (stereo not drawn),-22,15µM*,-27%,12µM*,?
COc1ccc(-c2cc(=O)oc3cc(OCC(=O)NCc4ccccn4)ccc23)cc1,-24,23µM*,17%,?,3%
Cc1coc2cc3oc(=O)c(CC(=O)N4CCCCC4)c(C)c3cc12,/,-21%,/,-13%,/
COc1ccc(C(=O)NCc2nnc(SC)n2Cc2ccccc2)cc1,7,-18%,-3%,-17%,-5%
Fc1ccc(CNC(=S)Nc2ccccc2F)cc1,-8,-15%,0%,-6%,1%
CCOC(=O)c1[nH]c(C)c(CCC(=O)N2CCN(c3ccc(Cl)cc3)CC2)c1C,/,23µM*,/,?,/
O=C(CSc1nc2ccccc2[nH]1)NCc1ccc(F)cc1,-4,-18%,1%,-25%,2%
CCc1cccc(NC(=O)Cn2cc(C=O)c3ccccc32)c1,18,10µM*,?,9.2µM*,16µM*
Cc1ccc(C(Sc2ccccc2)C(Cn2cncn2)C(=O)c2ccccc2)cc1 (stereo not drawn),-29,23µM*,?,?,?
CC1(c2ccccc2)NC(=O)N(CC(=O)Nc2ccc(N3CCOCC3)cc2)C1=O (stereo not drawn),-4,13%,-7%,?,-1%
Cc1occc1C(=O)NC(C)C12CC3CC(CC(C3)C1)C2 (stereo not drawn),-18,?,9%,?,4%
O=C(c1cc2sccc2n1Cc1ccc(F)cc1)N1CCCc2ccccc21,?,23µM*,-12%,?,-25%
COc1cccc(Nc2ncc3nc(C)c(=O)n(CCc4ccccc4)c3n2)c1,/,-5%,/,0%,/

# Screening results (PubChem BioAssay)
